The structures appear in SMILES notation. This is part of a sample that, as a whole, favours compounds with a hit. Of some 83,000 tested, about 20% had one in any assay.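 Assay: single dose, 48 h. Readout: percent growth (0 = no net growth; negative = cell death). Active: <10.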 Values without a mark were called inactive. The source made the active and inactive calls.

The test system of this experiment is SF-295 CNS. The experiment in a line: NCI-60 one-dose screen, 48 h (100 = growth as untreated, 0 = no growth, -100 = all killed). To be noted: 10 µM unless noted.
As for `O=C(c1cccc(C(=O)c2ccc3c4c(cccc24)C(=O)N(c2ccccc2)C3=O)c1)c1ccc2c3c(cccc13)C(=O)N(c1ccccc1)C2=O`, the growth was 103%. As for `Cc1ccc[n+](CCC(N)=O)c1`, the growth is 93.5%. Under `Cc1ccc2nc(N)nnc2c1` stands 118%; under `CCOc1ccncc1[N+](=O)[O-]`, 108%. Regarding `Oc1cc(O)c2c(c1)O[C@H](c1ccc(O)c(O)c1)[C@@H](O)C2`, the growth was 97.8%. For the compound `Cn1c(=O)c2nc3c(=O)n(C)c(=O)n(C)c3nc2n(C)c1=O`, the growth is 107%. Consider `C=CCOc1ccc(Cl)cc1Cl`, for which the growth was 98.2%. Consider `CCOC(=O)/C(O)=C(\C=N\C(=S)Nc1ccc(Cl)c(Cl)c1)C(=O)OCC`, for which the growth was 105%. Under `CCOc1ccc(NC(=S)N2CCC(CCCC3CCN(C(=S)Nc4ccc(OCC)cc4)CC3)CC2)cc1` stands 84.6%. To `Clc1ccc(C(SCc2ccccc2)SCc2ccccc2)cc1` belongs 102%; to `CC(=O)C1C(=O)C(=O)N(c2ccc(Cl)c(Cl)c2)C1=O` (stereo not drawn), 96.7%; to `Cc1cc(Cl)cc(Cc2cc(Cl)cc(C)c2O)c1O`, 22.6%. Under `c1ccc(Oc2c3ccccc3nc3ccccc23)cc1` stands -39.1% (active). Consider `O=[N+]([O-])c1ccc2[nH]c(=S)n(/C=C(/c3ccc(Cl)cc3Cl)S(=O)(=O)Cc3ccc(Cl)cc3Cl)c2c1`, for which the growth was 97.4%. To `N#C/C(=C\c1ccc(C#N)cc1)C(=O)c1ccccc1` belongs 107%.

With `C/C(O)=C(/C=N\C(=S)Nc1ccc(S(=O)(=O)Nc2nccs2)cc1)C(=O)Nc1ccccc1C`, the growth is 104%. Under `CCOP(=O)(NC(c1ccccc1)c1ccccc1)OCC` stands 102%.

As to `CC(=O)OCC1OC(n2cnc3c(=S)nc(N)[nH]c32)C(OC(C)=O)C1OC(C)=O` (stereo not drawn), the growth is 40%. For the compound `CCCCn1cnc2c(=O)[nH]cnc21`, the growth is 100%. `O=C(NCc1ccccc1)/C(=C/c1ccccc1)NC(=O)c1ccccc1`: the growth is 106%.

Turning to `O=CNCCc1ccccc1`, the growth was 95.8%. To `O=S(Cc1ccccc1)/C(=C/NC(=S)Nc1cc(Cl)ccc1Cl)c1ccccc1` (stereo not drawn) belongs 103%; to `Cc1c(Cl)cccc1N=C=S`, 93.9%.

In the case of `CC(=O)C1C(=O)C(=O)N(c2cccc([N+](=O)[O-])c2)C1=O` (stereo not drawn), the growth was 107%. Turning to `CCOc1ccc2c(c1)c(C)cc(C)[n+]2CC`, the growth was 54.3%. To `S=CN1CCCCC1` belongs 96%; to `Cc1nc(C)c(C(=O)O)cc1C(=O)O`, 118%; to `Cc1cc(CC(=O)NCCO)n(CCO)c(=O)c1`, 104%. To `NC(CSSCC(N)C(=O)O)C(=O)O` (stereo not drawn) belongs 11%; to `C/C(O)=C(/C=N/C(=S)Nc1ccccc1)C(=O)Nc1ccccc1C`, 105%; to `CC(C)(C)[Si](C)(C)OCC1OC(n2cnc3c(N)ncnc32)CC1OS(C)(=O)=O` (stereo not drawn), 110%. For `NNC(=O)N/N=C1\C(=O)N(c2nccs2)C(=O)C(=O)C1c1nc2ccccc2s1` (stereo not drawn), the growth is 109%. Turning to `C(=C\c1ccncc1)/c1ccncc1`, the growth was 107%.

Values taken from PubChem BioAssay (NCI).
